Reference: PubChem BioAssay (NCATS)
Inconclusive results are not listed. The source made the active and inactive calls. The call rests on the fitted dose curve; in most records, active means well fitted cell-killing curve with a large enough effect; inconclusive means small, poorly fitted or top-dose-only effect, or effect the other way; inactive means flat fitted curve, though single readings scatter.

Tests used:
Assay in all cases: Primary qHTS to identify gynecologic anti-cancer compounds using libraries of approved drugs and bioactive compounds (AID 1345084); further: nearly all actives have a fitted effect of over 55% in size
Conditions in all cases: Gynecologic cancer cell panel viability, ATPlite luminescence, 48 h; series mostly up to 57.5 µM
JEG-3 = tested on: JEG-3
Method in brief: (§1)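 Cytotoxicity screen measuring ATP content by luciferase luminescence. Each compound is applied at five concentrations for 48 h at 37 C with 5% CO2.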

OV90 = tested on: OV90
Method in brief: as §1

PA-1 = tested on: PA-1
Method in brief: as §1

SKOV3 = tested on: SKOV3
Method in brief: as §1

Tov-21-G = tested on: Tov-21-G
Method in brief: as §1

Tov112D = tested on: Tov112D
Method in brief: as §1
On the % scale 0 is the no-effect control and ±100 the full control effect.

CC1=CC(=O)C2C(C)(C)CCC[C@]2(C)[C@H]1CO (some centres undefined)
inactive: Potency (JEG-3) | Potency (OV90) | Potency (PA-1) | Potency (SKOV3) | Potency (Tov-21-G) | Potency (Tov112D)

CC1=CC(=O)CC(C)(CO)C1(O)/C=C/C(C)O[C@@H]1O[C@H](CO)[C@@H](O)[C@H](O)[C@H]1O (some centres undefined)
inactive: Potency (JEG-3) | Potency (OV90) | Potency (PA-1) | Potency (SKOV3) | Potency (Tov-21-G) | Potency (Tov112D)

CC(=O)O[C@H]1CC[C@H](C)[C@@]2(C)[C@H](OC(C)=O)c3c(C)coc3C(=O)[C@H]12
inactive: Potency (JEG-3) | Potency (OV90) | Potency (PA-1) | Potency (SKOV3) | Potency (Tov-21-G) | Potency (Tov112D)

COC(=O)C1=CO[C@@H](O[C@@H]2O[C@H](CO)[C@@H](O)[C@H](O)[C@H]2O)[C@H]2[C@@H]1C=C[C@@]21C=C([C@H](C)O)C(=O)O1
inactive: Potency (JEG-3) | Potency (OV90) | Potency (PA-1) | Potency (SKOV3) | Potency (Tov-21-G) | Potency (Tov112D)

CCc1c(-c2ccccc2)c(-c2ccccc2)nn1-c1ccccc1-c1cccc(OCC(=O)O)c1
inactive: Potency (JEG-3) | Potency (OV90) | Potency (PA-1) | Potency (SKOV3) | Potency (Tov-21-G) | Potency (Tov112D)

C=C(C(=O)O)C1CCC2(C)CCCC(C)(O)C2C1 (centres undefined)
inactive: Potency (JEG-3) | Potency (OV90) | Potency (PA-1) | Potency (SKOV3) | Potency (Tov-21-G) | Potency (Tov112D)

COc1cc(O)cc(C)c1C(=O)O[C@H]1[C@@H](OC(C)=O)[C@H](n2ccc(=O)[nH]c2=O)O[C@@H]1CO
inactive: Potency (JEG-3) | Potency (OV90) | Potency (PA-1) | Potency (SKOV3) | Potency (Tov-21-G) | Potency (Tov112D)

CC1=C(C(=O)O)/C(=C\CO[C@@H]2O[C@H](CO)[C@@H](O)[C@H](O)[C@H]2O)C(OC(=O)/C=C\c2ccc(O)cc2)C1 (some centres undefined)
inactive: Potency (JEG-3) | Potency (OV90) | Potency (PA-1) | Potency (SKOV3) | Potency (Tov-21-G) | Potency (Tov112D)

N#C[C@@H]1C[C@H](F)CN1C(=O)CNC1[C@H]2CN(C(=O)c3ccc(F)cc3)C[C@@H]12 (some centres undefined)
inactive: Potency (JEG-3) | Potency (OV90) | Potency (PA-1) | Potency (SKOV3) | Potency (Tov-21-G) | Potency (Tov112D)

CC(C)C[C@H](CC(=O)NO)C(=O)N[C@H](C(=O)N[C@@H](C)C(=O)NCCN)C(C)(C)C
inactive: activity change, negative = cytotoxicity (JEG-3) 0.977% [at 11.6 µM] | activity change, negative = cytotoxicity (OV90) 19.6% [at 11.6 µM] | activity change, negative = cytotoxicity (PA-1) 8.02% [at 11.6 µM] | activity change, negative = cytotoxicity (SKOV3) 0% [at 11.6 µM] | activity change, negative = cytotoxicity (Tov-21-G) 7.8% [at 11.6 µM] | activity change, negative = cytotoxicity (Tov112D) -2.79% [at 11.6 µM]

COc1ccc2nc(S(=O)(=O)Cc3ncc(C)c(OC)c3C)[nH]c2c1
inactive: Potency (JEG-3) | Potency (OV90) | Potency (PA-1) | Potency (SKOV3) | Potency (Tov-21-G) | Potency (Tov112D)

OC1CCC(Nc2ncc3nc(Nc4c(F)cc(F)cc4F)n([C@H]4CCOC4)c3n2)CC1 (some centres undefined)
inactive: Potency (JEG-3) | Potency (OV90) | Potency (PA-1) | Potency (SKOV3) | Potency (Tov-21-G) | Potency (Tov112D)

CC(=O)C12OC(C)(C)OC1CC1C3CCC4=CC(=O)C=CC4(C)C3(F)C(O)CC12C (centres undefined)
inactive: Potency (JEG-3) | Potency (OV90) | Potency (PA-1) | Potency (SKOV3) | Potency (Tov-21-G) | Potency (Tov112D)

CC(=O)O[C@@H]1c2c3c(cc(O)c2C(=O)O[C@@H]1C)O[C@@]1(C)[C@@H](O)C[C@H]2C(C)(C)C(=O)C=C[C@]2(C)[C@@H]1C3
inactive: Potency (JEG-3) | Potency (OV90) | Potency (PA-1) | Potency (SKOV3) | Potency (Tov-21-G) | Potency (Tov112D)

O=C(CCc1nnc2n(Cc3ccc(Cl)cc3)c(=O)c3ccccc3n12)NCCC1=CCCCC1
inactive: Potency (JEG-3) | Potency (OV90) | Potency (PA-1) | Potency (SKOV3) | Potency (Tov-21-G) | Potency (Tov112D)

C[C@@H]1C[C@@H]([C@@H](O)C(C)(C)O)O[C@H]2C[C@@]3(C)C(=C12)C[C@H](O)[C@H]1[C@@]2(C)CCC(=O)C(C)(C)C2CC[C@@]13C (some centres undefined)
inactive: Potency (JEG-3) | Potency (OV90) | Potency (PA-1) | Potency (SKOV3) | Potency (Tov-21-G) | Potency (Tov112D)

COCC1OC(OC(C)(C)C2CCC3(C)C=C(C4CCC5C4(C)CC(O)C4OC(C(C)(C)OC6OC(CO)C(O)C(O)C6NC(C)=O)CCC45C)CCC3O2)C(NC(C)=O)C(O)C1O (centres undefined)
inactive: activity change, negative = cytotoxicity (JEG-3) 3.33% [at 11.6 µM] | activity change, negative = cytotoxicity (OV90) 3.61% [at 11.6 µM] | activity change, negative = cytotoxicity (PA-1) -1.55% [at 11.6 µM] | activity change, negative = cytotoxicity (SKOV3) 9.88% [at 11.6 µM] | activity change, negative = cytotoxicity (Tov-21-G) 1.68% [at 11.6 µM] | activity change, negative = cytotoxicity (Tov112D) -1.97% [at 11.6 µM]

CC1(C)CC[C@]2(C(=O)O[C@@H]3O[C@H](CO)[C@@H](O)[C@H](O)[C@H]3O)CC[C@]3(C)C(=CCC4[C@@]5(C)CC[C@H](O[C@@H]6O[C@H](C(=O)O)[C@@H](O)[C@H](O)[C@H]6O)C(C)(C)C5CC[C@]43C)C2C1 (some centres undefined)
inactive: activity change, negative = cytotoxicity (JEG-3) 7.56% [at 11.6 µM] | activity change, negative = cytotoxicity (OV90) -4.22% [at 11.6 µM] | activity change, negative = cytotoxicity (PA-1) 9.38% [at 11.6 µM] | activity change, negative = cytotoxicity (SKOV3) 0% [at 11.6 µM] | activity change, negative = cytotoxicity (Tov-21-G) 5.62% [at 11.6 µM] | activity change, negative = cytotoxicity (Tov112D) 11.2% [at 11.6 µM]

C[C@@H]1O[C@@H](O[C@H]2[C@H](OC(=O)[C@]34CCC(C)(C)C[C@H]3C3=CCC5[C@@]6(C)C[C@H](O)[C@H](O[C@@H]7O[C@H](CO)[C@@H](O)[C@H](O)[C@H]7O)[C@@](C)(CO)C6[C@H](O)C[C@@]5(C)[C@]3(C)C[C@H]4O)OC[C@H](O)[C@@H]2O)[C@H](O)[C@H](O)[C@H]1O[C@@H]1OC[C@@H](O)[C@H](O[C@H]2OC[C@](O)(CO)[C@H]2O)[C@H]1O (some centres undefined)
inactive: activity change, negative = cytotoxicity (JEG-3) 13.7% [at 6.55 µM] | activity change, negative = cytotoxicity (OV90) -6.86% [at 6.55 µM] | activity change, negative = cytotoxicity (PA-1) 24.7% [at 6.55 µM] | activity change, negative = cytotoxicity (SKOV3) 19.1% [at 6.55 µM] | activity change, negative = cytotoxicity (Tov-21-G) 8.26% [at 6.55 µM] | activity change, negative = cytotoxicity (Tov112D) 8.3% [at 6.55 µM]
